# Assay outcomes: PubChem, National Center for Advancing Translational Sciences (NCATS)
# This is one part of a sample in which hits are shown more often than they occur.
# LmPK inhibitor: qHTS Assay for Inhibitors of Leishmania Mexicana Pyruvate Kinase (LmPK) | Q27686 | purified LmPK, Kinase-Glo ATP luminescence, 1 h | Potency, µM (series often up to 57.5 µM), for inactives: at the top dose activity change, negative = inhibition, usual class: inhibitors | hit rate 0.37% among 290,000 | AID 1721, 2009; also: potency is read from the fitted curve at half-maximal effect; % is scaled to controls: 0 for no effect and ±100 for the full control effect
#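 0.1 nM LmPK, 0.5 mM PEP, 0.1 mM ADP; 50 mM imidazole pH 7.2, 7 mM MgCl2, 50 mM KCl; 1 h RT. Kinase-Glo luminescence readout, normalized to no-enzyme (full inhibition) and uninhibited wells.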
# Shiga inhibitor: A qHTS for Small Molecule Inhibitors of Shiga Toxin; hit rate 9.2% among 290,000; inhibition, % at 38.7 µM; Vero cells, Shiga toxin protein synthesis inhibition reporter; in the data active = inhibition mostly above about 28%, no sharp cut-off; inactive = mostly below about 43%; also: 0% is about no effect
# RE007 growth inh: qHTS Assay for Inhibitors of the HIV-1 protein Vpr; S. pombe RE007 Vpr strain, BacTiter-Glo ATP luminescence, 24 h; Potency, µM (highest dose often 92.2 µM), without a hit: at the highest dose activity change, negative = less growth, actives largely listed as inhibitors; hit rate 0.21% among 360,000; AID 651644, 2012; active = well fitted falling curve with a large enough effect; inconclusive = small, poorly fitted or top-dose-only effect; inactive = no such curve, though single readings can be large or run the other way; also: potency is read from the fitted curve at half-maximal effect; % is scaled to controls: 0 for no effect and ±100 for the full control effect; nearly all actives have a fitted effect of over 50% in size
#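 Fission yeast strain RE007, carrying one chromosomally integrated HIV-1 vpr copy, was seeded at OD 0.01 in PMG+AL medium with 23 nL pinned compound. After 24 h at 30 °C and 99% humidity, viability was read by BacTiter-Glo luminescence.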
# CHX counter: Cycloheximide Counterscreen for Small Molecule Inhibitors of Shiga Toxin; cell reporter, cycloheximide protein synthesis inhibition counterscreen; max response, %; hit rate 12% among 300,000; AID 2314, 2010; in the data active = max response mostly above about 13%, no sharp cut-off; inactive = mostly below about 14%; also: read at 38.3 µM for the half of the compounds with a filed dose; 0% is about no effect
# FBPA Giardia inh: qHTS Assay for Inhibitors of Fructose-1,6-bisphosphate Aldolase from Giardia Lamblia | A8B2U2 | purified Giardia FBPA | Potency, µM (top dose mostly 59.6 µM), without a hit: at the highest dose activity, negative = inhibition, actives largely listed as inhibitors | hit rate 0.71% among 290,000; also: potency is read from the fitted curve at half-maximal effect; % is scaled to controls: 0 for no effect and ±100 for the full control effect; nearly all actives have a fitted effect of over 55% in size
# Target sequence (A8B2U2 whole entry, looked up): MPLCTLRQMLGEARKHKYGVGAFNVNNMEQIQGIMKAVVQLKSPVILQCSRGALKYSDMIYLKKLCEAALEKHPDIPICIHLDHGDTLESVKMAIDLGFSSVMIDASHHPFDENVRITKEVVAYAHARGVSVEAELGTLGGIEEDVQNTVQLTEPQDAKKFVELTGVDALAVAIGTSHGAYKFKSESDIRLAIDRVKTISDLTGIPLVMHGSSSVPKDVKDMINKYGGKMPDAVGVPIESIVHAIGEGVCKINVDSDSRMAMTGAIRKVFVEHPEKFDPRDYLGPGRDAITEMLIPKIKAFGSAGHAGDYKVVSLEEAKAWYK
#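 40 nM FBPA preincubated 10 min at RT with compound (up to 57.5 uM final), then substrate plus GAPDH/TPI/NAD/arsenate coupling and diaphorase/resazurin added. Fluorescence read after 20 min at RT, 525/598 nm.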
# Tb PYK inh: qHTS of Trypanosoma Brucei Inhibitors; Potency, µM (top dose mostly 76.8 µM), without a hit: at the top dose activity, negative = inhibition, actives largely listed as inhibitors; pyruvate kinase (Trypanosoma brucei), Q57TT1; TbPYK enzyme, Kinase-Glo Plus ATP luminescence, 45 min; AID 624173, 2012; hit rate 0.12% among 410,000; also: potency is read from the fitted curve at half-maximal effect; % is scaled to controls: 0 for no effect and ±100 for the full control effect; nearly all actives have a fitted effect of over 50% in size
#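 In this concentration-response screen, enzyme-free wells defined baseline while DMSO plates tracked drift. Each reaction combined TbPYK, substrate, compound and 130 uM ADP for 45 min at room temperature. Kinase-Glo Plus luminescence gave the signal.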
# Numbers without * were called inactive; ? = inconclusive; . = no result given; [ ] = dose if it differs, or a comment. Unless noted, calls follow the shape of the dose curve; as a rule, active = well fitted curve in the direction sought with a large enough effect; inconclusive = small, poorly fitted or top-dose-only effect, or another doubt; inactive = no such curve, though single readings can be large; an effect the other way counts as inactive or inconclusive.
SMILES,LmPK inhibitor,Shiga inhibitor,RE007 growth inh,CHX counter,FBPA Giardia inh,Tb PYK inh
COCCNC(=O)c1cc2sc3ccccc3c2s1,0%,89*,-26%,58*,-6%,5%
Clc1c(-c2nnc3n2CCCCC3)sc2ccccc12,-6%,-8,-22%,3,4%,-7%
COc1ccc(/C=N/Nc2cc(C)nc(N3CCOCC3)n2)cc1OC,0%,40,-8%,10,-1%,-5%
CC(=O)Nc1cccc2c1C(=O)N(c1ccc(C)cc1)C2=O,2%,35*,-8%,15*,1%,-1%
Fc1cccc(Cl)c1/C=C/c1cnc2ccccc2n1,-18%,75*,-3%,48*,3%,?
O=C(Cc1ccccc1)Nc1sc2c(c1C(=O)Nc1ccc(Cl)cc1)CCOC2,.,10,.,3,.,.
N#CCCCSc1nnnn1-c1cc(C(F)(F)F)cc(C(F)(F)F)c1,.,.,.,.,1%,.
CC(NC(=O)CNC(=O)OCc1ccccc1)C(=O)N1CC(O)CC1C(=O)OCc1ccccc1 (configuration not stated),4%,15,5%,-4,5%,0%
CCCN(Cc1nnc(-c2ccccc2Cl)o1)C(=O)c1cc([N+](=O)[O-])cc([N+](=O)[O-])c1,6%[11.5 µM],-10,9%,-2,-13%,6%
Cc1ccc(C(=O)NCCN2CCOCC2)cc1,-1%,20,4%,13*,1%,0%
CC(=O)c1sc(Nc2nc3cc4c(cc3s2)OCO4)nc1C,0%,74*,-11%,27,-2%,-4%
O=C(CCCOc1ccc(Cl)cc1)NCCc1ccccc1,7%,-6,3%,-3,3%,-2%
CCOC(=O)/C=C(\C)Sc1cc(=O)oc2ccccc12,1%,16,23%,8,2%,0%
CCC(=O)Oc1ccc(C(=O)Nc2ccc([N+](=O)[O-])cc2)cc1,-2%,102*,-4%,40*,3%,-10%
COc1cc(NC(=O)CN2CCN(c3ccccc3O)CC2)c(C)cc1[N+](=O)[O-],2%,11,5%,5,-10%,-6%
CCN(C[C@H]1N[C@@](CC)(C(=O)OC)[C@H]2C(=O)N(Cc3ccccc3)C(=O)[C@@H]12)C(=O)Nc1ccc(Cl)cc1,.,.,4%,.,.,4%
COc1ccccc1NC(=O)c1coc(=O)c(Br)c1,0%,104*,-10%,77*,1%,-19%
O=C1C2CC=CCC2C(=O)N1c1ccc(NCCc2ccc(Cl)cc2)c([N+](=O)[O-])c1 (configuration not stated),-2%,6,10%,-3,0%,-5%
c1ccc(Oc2ncnc3ccccc23)cc1,.,.,-26%,.,.,0%
O=C(N/N=C/c1ccccn1)c1cccc(NC(=O)c2ccccc2Cl)c1,-5%,34*,7%,11*,5%,-11%
O=C(OCc1nc2ccccc2s1)c1cccc(S(=O)(=O)N2CCOCC2)c1,-5%,108*,-19%,37*,1%,5%
Cc1cc2c(sc3c(C)ccc(C)c32)c(C)n1,4%,14,-22%,9,-8%,-5%
O=C(N/N=C/c1cccs1)c1ccc(NC(=O)c2ccccc2Cl)cc1,0%,-6,16%,5,5%,-5%
Nc1ccc(Br)c2c1C(=O)c1ccccc1C2=O,-4%,20,-14%,28*,-15%,3%
COc1ccc(CNc2ccc(C)c(C)c2)c(OC)c1OC,-5%,33,-19%,24*,-7%,3%
SMILES,LmPK inhibitor,Shiga inhibitor,RE007 growth inh,CHX counter,FBPA Giardia inh,Tb PYK inh
Cc1ccc(NC(=O)c2ccccc2)cc1,?,109*,-20%,33*,2%,0%
Brc1ccc(/C=C/C=N/Nc2nc3ccccc3s2)cc1,4%,49*,-4%,19,.,10%
Cc1cc(C)n(-c2ccc(C(=O)Nc3ccc(S(=O)(=O)NCc4ccco4)cc3)cc2)n1,-2%,29,16%,22*,-3%,2%
Cc1ccc(S(=O)(=O)CCc2nc3ccccc3s2)cc1,-3%,20,-26%,5,-1%,-4%
OCCCc1n[nH]c(=S)n1-c1ccccc1,5%,-5,-17%,-2,-26%,-2%
Oc1[nH]c2ccccc2c1N=Nc1ccccc1,-11%,104*,-24%,44*,4%,-13%
O=C(C#Cc1ccccc1)NCc1ccccc1F,-7%,67*,5%,21*,9%,-2%
COc1ccc(NC(=O)CCc2c(C)nn(-c3ccc(N4CCCC4)nn3)c2C)cc1Cl,.,.,.,.,.,-2%
O=C(COc1ccccc1)N=C1SC2CS(=O)(=O)CC2N1c1ccccc1 (configuration not stated),14%,-6,-4%,-2,-12%,6%
Cc1ccc(C)c(NC(=O)c2cc(-c3ccccc3O)n[nH]2)c1,3%,59*,7%,29*,10%,1%
COC(=O)Nc1c(-c2ccccc2)nc2ccc(Cl)cn12,0%,-4,-7%,-2,-7%,-16%
Cc1ccc(-c2noc(-c3cccnc3NCc3ccco3)n2)cc1,.,.,.,.,.,-4%
CCOc1ccc(N=C(/C(C(=O)C(=O)N2CCOCC2)=C(\O)c2ccccc2)c2ccccc2)cc1,-14%,62*,-29%,53*,-12%,-3%
COc1cc2c(c(OC)c1OC)-c1c(cc3c(c1OC)OCO3)CC(C)C(C)(O)C2 (configuration not stated),.,.,.,.,.,1%
CCCNC(=O)C1CCC(Cn2c(=O)c3sccc3n(CC(=O)NCc3cccc(OC)c3OC)c2=O)CC1 (configuration not stated),.,.,.,.,.,5%
O=C(CCN1N=C(c2ccccc2)CCC1=O)NCC1COc2ccccc2O1 (configuration not stated),9%,-13,1%,-1,-13%,-6%
O=C(NCC1CCCO1)c1cc(-c2ccc(Cl)cc2Cl)on1 (configuration not stated),2%,75*,3%,52*,.,0%
Nc1cc(Cl)ccc1N1CCCC1,0%,-5,-8%,-6,-14%,4%
Cc1csc(NC(=O)c2ccccc2C(=O)O)n1,-15%,-4,10%[3.69 µM],-3,2%,.
O=C(COc1ccc(Cl)cc1)Nc1ncccn1,-9%,35*,15%,34*,1%,-1%
O=C(N/N=C/c1cccc(NC(=O)c2ccc(Cl)cc2)c1)c1ccc(O)cc1,-3%,85*,-6%,60*,-4%,-1%
CN(CC(=O)N1CCN(c2ncccn2)CC1)S(=O)(=O)c1ccc(Cl)cc1,12%,11,-18%,21*,2%,2%
O=C(Cn1cc(SCc2ccc(F)cc2)c2ccccc21)N1CCCCC1,.,.,.,.,.,7%
